tim23-1 inh = growth inhibitors of tim23-1 mutant yeast, primary screen, luminescence, uHTS | AID 463212, 2010 | inhibition, % at 20 µM | S. cerevisiae tim23-1 growth, BacTiter-Glo luminescence, 24 h | 1.3% of 330,000 active;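 active = growth inhibition of the mutant yeast at or above 50%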;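 note: temperature-sensitive mutant grown at 25 °C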
TIM10 inh = growth inhibitors of isogenic TIM10 control yeast, primary screen, counter-screen for tim10-1 yeast inhibitor project, luminescence, uHTS | inhibition, % at 10 µM | AID 463195, 2010 | S. cerevisiae TIM10 strain growth, BacTiter-Glo luminescence, 24 h | 1.4% of 330,000 active;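 active = inhibition of 40% or more at the single tested concentration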;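 note: wild-type TIM10 isogenic control strain grown at permissive 25 °C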
Rce1 inhib = yeast Rce1p protease inhibitors, primary screen, biochemical, fluorescence, cell-free homogeneous; CAAX prenyl protease 2 (Saccharomyces cerevisiae (strain ATCC 204508 / S288c)), Q03530; calls only; 0.27% of 290,000 active; yeast membranes, quenched prenylated peptide cleavage fluorescence; AID 2563, 2010;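 active = fall in fluorescence gain of 50% or more versus controls, with final raw signal at or below 3038400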
Target sequence (Q03530 whole entry, looked up): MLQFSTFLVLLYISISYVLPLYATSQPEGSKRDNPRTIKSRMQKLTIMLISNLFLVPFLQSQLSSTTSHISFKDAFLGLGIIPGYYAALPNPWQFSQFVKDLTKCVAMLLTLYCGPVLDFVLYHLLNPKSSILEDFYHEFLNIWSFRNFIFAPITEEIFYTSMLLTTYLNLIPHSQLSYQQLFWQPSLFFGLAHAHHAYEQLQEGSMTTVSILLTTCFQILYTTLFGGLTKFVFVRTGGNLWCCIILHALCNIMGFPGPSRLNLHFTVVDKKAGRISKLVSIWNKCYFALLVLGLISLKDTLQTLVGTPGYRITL
PfHsp90 set2 = growth inhibition of PfHsp90-expressing yeast, primary screen, antimalarial PfHsp90 inhibitor project, S. cerevisiae, BacTiter-Glo luminescence, single point, set 2 | AID 504621, 2011 | BacTiter-Glo ATP, 48 h; yeast lacking PDR1 and PDR3 efflux regulators | 0.32% of 310,000 active | inhibition, % at 9.4 µM;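 active = every replicate shows inhibition above about 80%, whatever the replicate mean, limit read from the data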
tim10-1 inh = growth inhibitors of tim10-1 mutant yeast, primary screen, luminescence, uHTS; 2.2% of 330,000 active; S. cerevisiae tim10-1 ts strain growth, BacTiter-Glo, 24 h; AID 463190, 2010; inhibition, % at 20 µM;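 active = inhibition of at least 40%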;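 note: mutant grown at 25 °C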
tim10-1 conf = growth inhibitors of tim10-1 mutant yeast, confirmation, single concentration, luminescence, S. cerevisiae; shares compounds with tim10-1 inh; S. cerevisiae tim10-1 ts strain growth, BacTiter-Glo, 24 h; inhibition, % at 20 µM; 56% of 7,400 active; AID 463213, 2010;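 active = inhibition of yeast growth at or above a set limit in either of two repeat tests at 20 µM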;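 note: tim10-1 mutant grown at permissive 25 °C to find synthetic lethal compounds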
tim10 confirm = growth inhibitors of wild-type TIM10 yeast, confirmation, counter-screen for tim10-1 synthetic lethality project, single concentration, luminescence, S. cerevisiae | 63% of 4,600 active | shares compounds with TIM10 inh | S. cerevisiae tim10 strain growth, BacTiter-Glo luminescence, 24 h | AID 463215, 2010 | inhibition, % at 10 µM;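 active = inhibition of yeast growth at or above a set limit in either of two replicates at 10 µM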; note: this counterscreen used the strain with wild-type TIM10
tim23-1 confirm = tim23-1 mutant yeast growth inhibitors, confirmation, luminescence, single concentration; shares compounds with tim23-1 inh; S. cerevisiae tim23-1 growth, BacTiter-Glo luminescence, 24 h; inhibition, % at 20 µM; 83% of 4,400 active;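 active = inhibition above about 39% in either of two replicate wells at 20 µM, limit read from the data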;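 note: temperature-sensitive tim23-1 mutant grown at 25 °C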
Hits are given with their value; . = inactive; / = not tested or not shown. A selection: hits, their analogues and other compounds. The true share with any hit is near 3.7%.

SMILES	tim23-1 inh	TIM10 inh	Rce1 inhib	PfHsp90 set2	tim10-1 inh	tim10-1 conf	tim10 confirm	tim23-1 confirm
COc1cc(OC)cc(C(=O)NCC(=O)OCC(=O)NCc2ccco2)c1	.	.	/	.	.	/	/	/
CCCn1ncc2c(Nc3ccc(C)c(C)c3)ncnc21	.	.	/	.	.	/	/	/
COc1cccc(CNc2cnc3ccccc3c2)c1O	.	.	.	.	.	/	/	/
CC(=O)OCCCN1C(=O)c2ccc(Br)cc2C1=O	.	.	.	.	.	/	/	/
Nc1cc(C(=O)N2CCCC2)cc(C(=O)N2CCCC2)c1	.	.	.	.	.	/	/	/
Cc1nc(Nc2ccc(C(=O)O)cc2)sc1-c1ccccc1	.	.	.	.	.	/	/	/
O=[N+]([O-])c1ccc(N2CCc3ccccc3C2)nc1	62.8	.	.	.	66.3	64.4	/	.
Cc1ccc(S(=O)(=O)NCc2ccc3c(c2)OCO3)cc1C	.	.	.	.	.	/	/	/
CCOC(=O)C1=C(CSc2nc(CC)c(C)cc2C#N)OC(N)=C(C#N)C1c1ccc(OC)cc1 (configuration not stated)	54	.	.	/	41	.	/	61
O=C(NCC1CCCC(CNC(=O)N2CCc3ccccc32)C1)N1CCc2ccccc21 (configuration not stated)	.	.	.	.	.	/	/	/
COc1ccc(C(=O)/C(=C/c2cccs2)c2nc3ccccc3o2)cc1	52.6	43.3	.	.	49.5	41.9	.	54.2
COC(=O)c1c(NS(C)(=O)=O)sc2c1CCCC2	.	.	.	.	.	/	/	/
COC(=O)[C@]1(C)CCC[C@@]2(C)C3CC[C@@]4(C)C[C@]3(CCC21)CC(=O)N4C (some centres not stated)	.	.	/	/	.	/	/	/
CC1CC(C)CN(C(=S)Nc2ccc(SC(F)F)cc2)C1 (configuration not stated)	54.2	52.4	.	.	.	/	.	52.4
Cc1[nH]nc2c1C(c1ccc(F)cc1)C(C#N)=C(N)O2 (configuration not stated)	.	.	/	.	.	/	/	/
COc1cccc(/C=C/C(=O)c2cccc([N+](=O)[O-])c2)c1OC	61	.	.	.	43	44	/	56
COc1ccc(C(=O)O)cc1S(=O)(=O)NC(C)C12CC3CC(CC(C3)C1)C2 (configuration not stated)	.	.	/	.	.	/	/	/
O=C(OCn1ncc(Br)c(Br)c1=O)c1ccc(F)cc1	55.4	70.5	.	99.1	73.0	65.0	.	.
CC(C)(C)c1nn(-c2ccccc2)c2[nH]c(=O)c(C=O)cc12	79.9	72.2	.	120.3	.	/	91.3	.
Cc1ccc(S(=O)(=O)CC#CCOC(=O)c2ccc([N+](=O)[O-])cc2)cc1	76.1	.	.	/	59.5	47.2	/	80.6
CC(C)(C)c1ccc(OCC(=O)NNC(=S)NC(=O)c2ccco2)c(Br)c1	.	.	.	.	.	/	/	/
COc1ccc(C2CC2/C(C)=N/OC(=O)c2ccc(F)cc2)cc1 (configuration not stated)	77	84	.	.	49	.	92	61
Cc1nnc(-c2cccc(Br)c2)c2cn(-c3ccccc3Cl)nc12	.	51	.	.	51	39	50	/
CCOC(=O)C1=C(Cc2ccc(Cl)cc2)C(=O)c2ccccc2C1=O	67	57	.	105	64	67	58	63
CCOC(=O)Cc1cc(=O)n2[nH]cc(-c3cccc(Br)c3)c2n1	.	.	.	.	.	/	/	/
SMILES	tim23-1 inh	TIM10 inh	Rce1 inhib	PfHsp90 set2	tim10-1 inh	tim10-1 conf	tim10 confirm	tim23-1 confirm
CCc1ccc(CN(C)C(=O)c2cc(COc3ccc(-n4cncn4)cc3)on2)cc1	54.1	55.6	.	.	.	/	46.1	52.5
CCOC(=O)COc1ccc(/C=C2\NC(=S)N(CC)C2=O)cc1	.	.	.	.	.	.	/	/
Cc1cccc(N2CCN(c3nc4ccccc4n4cnnc34)CC2)c1C	64	53	.	.	70	.	42	72
COc1ccc(C(=O)O/N=C(\N)Cc2ccc(Cl)c(Cl)c2)cc1OC	70	88	.	.	58	34	.	.
Cc1ccc(-n2[nH]c(C)c(/C=C3/C=Nc4ccccc43)c2=O)cc1C	.	.	.	.	.	/	/	/
Cc1ccsc1/C=N/n1c(COc2ccccc2)n[nH]c1=S	.	.	.	.	.	/	/	/
O=C(C[n+]1ccccc1)N/N=C/c1cc(Br)cc(Br)c1O	67.8	56.5	.	.	.	/	68.5	69.1
COc1cc(Nc2nnc(C)s2)c(Cl)cc1Cl	.	.	.	.	.	/	/	/
COc1ccc(/C=C/C(=O)c2cc(F)ccc2OC(=O)c2ccccc2)cc1OC	.	48	.	.	52	48	.	/
N/C(Cc1ccc(Cl)cc1)=N\OC(=O)c1ccccc1	69	87	.	.	53	.	.	44
O/N=C(\c1ccc(Cl)cc1)c1cc2ccccc2o1	67	53	.	.	46	67	60	64
O=[N+]([O-])c1cc(S(=O)(=O)N2CCCC2)ccc1N/N=C1/CCCc2ccccc21	.	.	.	.	.	/	/	/
CCC(=O)NC(c1ccco1)c1cc(Cl)c2cccnc2c1O (configuration not stated)	.	.	.	.	.	.	/	/
Cc1cc(C)n(CC(O)Cn2c3ccc(Cl)cc3c3cc(Cl)ccc32)c(=O)n1 (configuration not stated)	54.4	61.0	.	.	56.8	53.8	56.5	46.7
CCOc1ccc(-n2cc(-c3ccccc3)c3c(=S)nc[nH]c32)cc1	64.2	45.0	.	.	70.3	32.8	46.9	.
CC(c1ccco1)N(C(=O)C12CC3CC(CC(C3)C1)C2)c1ccccn1 (configuration not stated)	.	46	.	.	43	36	.	/
Cc1cccc(NC(=O)c2ccc([N+](=O)[O-])s2)c1C	.	61	.	.	66	55	53	/
CCOc1ccc2cc(/C=C/C(=O)c3ccco3)c(Cl)nc2c1	.	42	.	/	49	36	.	/
COc1cc(N=c2ssnc2Cl)cc(OC)c1	76	.	.	.	55	58	/	79
Cc1ccc(S(=O)(=O)NN=C2C(=O)C3CCC2C3Cl)cc1 (configuration not stated)	/	/	/	.	/	/	/	/
CCOC(=O)c1sc(NC(=O)c2sccc2C)cc1C	50.2	74.2	.	.	.	/	62.4	70.8
O=C(c1ccco1)N1CCN(C(=S)Nc2cccc([N+](=O)[O-])c2)CC1	.	.	.	.	.	/	/	/
COC(=O)c1ccccc1NC(=O)c1ccc(F)cc1	.	.	.	.	.	/	/	/

Assay outcomes: PubChem BioAssay, several laboratories
